# This excerpt belongs to a sample that is enriched for hits.
# mHTT-CaM PPI inh: mutant huntingtin-calmodulin interaction inhibitors – biochemical, AlphaScreen, primary screen; AID 1671202, 2021; inhibition, % at 15 µM; AlphaScreen His-mHTT/GST-CaM binding, luminescence; hit rate 3.6% among 190,000; P42858
# Pf apPOL inh: Pf-apPOL inhibitors, biochemical, fluorescence; Plasmodium falciparum apicoplast DNA polymerase (apPOL); Recombinant Pf-apPOL, molecular beacon fluorescence, 1.5 h; inhibition, % at 10 µM; hit rate 0.25% among 210,000; AID 1794808, 2022
# Numbers stand for hits; n = inactive; x = not tested or not shown. No stated cut-off is given here; in the data, active means inhibition above about 50%; inactive means the rest.
SMILES,mHTT-CaM PPI inh,Pf apPOL inh
CCN(CC)C(=O)COc1ccc2c(oc(=O)c3ccccc32)c1C,n,n
CCCCNc1nc2ccncc2n(Cc2ccccc2)c1=O,n,n
C[C@H](c1ccccc1)N1C[C@@H](COCc2ccccc2)Oc2cc(N3CC[C@H](N(C)C)C3)ccc2S1(=O)=O,n,n
Cc1ccccc1-n1nc2c(c1NC(=O)c1cccc(Cl)c1)CSC2,71,n
COCC(C)NC(=O)C(=O)Nc1ccc(C(=O)OC)cc1 (stereo unspecified),n,n
CCc1ccc(C2CC(c3ccccc3Cl)n3nc(N)nc3N2)cc1 (stereo unspecified),n,n
COc1ccc(C2CC(c3cccc(Br)c3)Nc3ncnn32)cc1 (stereo unspecified),n,n
CN1CCN(C(=O)c2ccc3nc(-c4ccccc4)cn3c2)CC1,n,n
CCOCCCNC(=O)N1CCC2(CC1)c1cccn1-c1ccc(C)cc1N2CC,92.9,n
COc1cccc(NC(=O)N2CCN(c3ccc(Nc4cc(C)ccn4)nn3)CC2)c1,99.0,n
Cc1cc(=O)oc(C)c1C(=O)NCc1ccccn1,57,n
CC1CCCN(c2cc(SCC(=O)Nc3ccc(F)cc3)ncn2)C1 (stereo unspecified),n,n
Cc1cc(C)cc(N=Cc2[nH]c3ccc(Br)c(Cl)c3c2O)c1,n,n
Cc1cc(C)c(NC(=O)CSc2nncn2C)c(C)c1,n,n
COc1ccc(OC)c(C2=NOC(C(=O)Nc3ccc(C(C)=O)cc3)C2)c1 (stereo unspecified),n,n
O=C(Nc1ccc(N2CCN(Cc3ccc(F)cc3)CC2)nc1)c1cccc(F)c1,n,n
O=[N+]([O-])c1cccc(C=Nc2ccccc2O)c1O,n,n
O=C(Cn1[nH]c2c(cnc3ccc(Cl)cc32)c1=O)Nc1ccc(F)cc1F,66,n
Nc1nc(NC(=O)c2ccc([N+](=O)[O-])cc2)nn1-c1ccccc1,n,n
COc1cc(C=C2SC(N3CCN(c4ccccc4[N+](=O)[O-])CC3)=NC2=O)ccc1O,n,n
O=C1CCC(=O)N1c1ccccc1N1CCOCC1,x,n
Cc1cc(=O)oc(C)c1C(=O)NCCCN(CC(C)C)CC(C)C,n,n
CC/C(=C/c1ccccc1)c1cccc2[nH]c3c(OC)cccc3c12,53.6,n
Cc1ccc(C(=O)Nc2cnc(N3CCOCC3)nc2)cc1C,n,n
O=C(c1cc2cn(C3CCCC3)cc2s1)N1CCSCC1,n,n
SMILES,mHTT-CaM PPI inh,Pf apPOL inh
O=C(NCc1cccc(F)c1)C1CCN(c2nn3c(=O)c4c(nc3s2)CCCC4)CC1,n,n
c1cnc(-c2n[nH]c(C3CCCNC3)n2)cn1 (stereo unspecified),72,n
Cn1c(C(=O)NCCN2CCCCC2)cc2c1CCN(Cc1ccc(F)cc1)C2,n,n
O=C(C1CC1)N1CCCC(c2ccnc(Nc3cccc(F)c3)n2)C1 (stereo unspecified),n,n
COc1ccc(C2=NN(C(=O)CCC(=O)O)C(c3ccc(Br)cc3)C2)cc1 (stereo unspecified),n,n
COc1ccccc1CC(=O)N1CCC2(CC1)NC(=O)N(Cc1ccc(Cl)cc1)C2=O,n,n
O=C(Cc1ccccc1)Nc1ccc(N2CCN(C(=O)c3cccc(F)c3)CC2)nc1,n,n
C[C@H]1[C@@H](OC(=O)Oc2ccc([N+](=O)[O-])cc2)CC[C@@]23CCCN2C(=O)CCC[C@@H]13,n,n
CCN1c2cc(C)ccc2-n2cccc2C12CCN(C(=O)Nc1ccccc1OC)CC2,65.5,n
COc1cccc(N2C(=O)NC3CC2(C)Oc2ccccc23)c1 (stereo unspecified),88,n
O=C(CN1CCCC1)N1N=C(c2ccccc2)CC1c1ccc2c(c1)OCO2 (stereo unspecified),99,n
CCN(CC)CCNC(=O)CN1C(=O)/C(=C/c2ccc(Cl)cc2)Sc2ccccc21,59,n
Cn1ccc2c(-c3cncc4ccccc34)cc3c(c21)C1CCC3O1 (stereo unspecified),100,n
CC(C)(C)N=C1Nc2ccccc2NC12CCCN(C(=O)Cc1ccccc1)C2 (stereo unspecified),76.8,n
Cc1[nH]nc2c1C(c1ccc3c(c1)OCO3)C(C#N)=C(N)O2 (stereo unspecified),n,n
CC(=O)N1CCc2[nH]c3ccc(C(=O)N4CCCC4)cc3c2C1,61,n
Cc1ccc(NC2(c3ccccc3)C(=O)c3ccccc3C2=O)cc1,n,n
COc1cccc(C(=O)N2CCN(C(=O)c3ccc(-c4ccccc4)cc3)CC2)c1OC,52,n
O=C(CCNS(=O)(=O)c1cccs1)N1CCN(c2ncccn2)CC1,n,n
Cc1ccccc1NC(=O)CSc1cc(N2CCOCC2)ncn1,n,n
CCc1nn(-c2ccc(Cl)c(Cl)c2)c(CC)c1C(=O)N1CCN(CC)CC1,66,n
C(=Nc1c(-c2ccccc2)nc2n1CCS2)c1ccccc1,59,n
O=C(Nc1cccc2c1CCCC2)C1CCCN(S(=O)(=O)c2cccs2)C1 (stereo unspecified),n,n
